# Source: PubChem
# Mdm2 MdmX PPI: inhibitors of human Mdm2-MdmX association, primary screen, cell-based, luminescence, split luciferase, SaOS-2, uHTS; Protein Mdm4 (Homo sapiens) + E3 ubiquitin-protein ligase Mdm2 (Homo sapiens), …; SaOS-2 split-luciferase Mdm2/MdmX complementation; inhibition, % at 8 µM; hit rate 3% among 330,000; AID 485346, 2010;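 active means inhibition of at least 50% at 8 µM in the primary screen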
# Target sequence (O15151 whole entry, looked up): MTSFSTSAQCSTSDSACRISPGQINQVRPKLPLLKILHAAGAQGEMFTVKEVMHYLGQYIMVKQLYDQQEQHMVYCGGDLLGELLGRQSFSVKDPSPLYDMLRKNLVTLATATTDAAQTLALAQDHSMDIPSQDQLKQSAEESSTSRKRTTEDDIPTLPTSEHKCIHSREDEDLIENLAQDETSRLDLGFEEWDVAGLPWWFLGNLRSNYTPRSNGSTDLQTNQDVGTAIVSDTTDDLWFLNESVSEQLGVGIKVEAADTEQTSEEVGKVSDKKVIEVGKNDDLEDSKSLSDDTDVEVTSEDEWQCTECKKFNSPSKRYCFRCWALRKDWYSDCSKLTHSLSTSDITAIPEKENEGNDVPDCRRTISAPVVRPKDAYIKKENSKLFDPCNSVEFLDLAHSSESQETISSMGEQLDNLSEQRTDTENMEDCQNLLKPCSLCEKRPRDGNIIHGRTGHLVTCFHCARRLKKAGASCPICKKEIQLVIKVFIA
# Target sequence (Q00987 whole entry, looked up): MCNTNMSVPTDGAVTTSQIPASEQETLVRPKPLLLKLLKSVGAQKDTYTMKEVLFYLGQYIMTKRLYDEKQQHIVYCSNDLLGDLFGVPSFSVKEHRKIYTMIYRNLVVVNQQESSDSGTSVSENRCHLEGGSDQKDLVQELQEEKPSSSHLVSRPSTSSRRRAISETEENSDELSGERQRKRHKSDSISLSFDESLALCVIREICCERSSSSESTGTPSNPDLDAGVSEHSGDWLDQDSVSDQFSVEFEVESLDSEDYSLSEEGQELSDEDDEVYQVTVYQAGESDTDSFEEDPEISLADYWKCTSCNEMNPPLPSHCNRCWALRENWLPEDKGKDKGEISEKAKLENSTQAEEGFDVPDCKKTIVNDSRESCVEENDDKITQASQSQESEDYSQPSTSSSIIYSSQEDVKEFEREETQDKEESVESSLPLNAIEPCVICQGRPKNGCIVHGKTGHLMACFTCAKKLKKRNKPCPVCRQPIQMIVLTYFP
# Jurkat NFkB inh: inhibitors of induced NF-kB luciferase reporter, primary screen, TCR NF-kB activation inhibitor project, cell-based, luminescence, uHTS; hit rate 0.53% among 330,000; Jurkat, PMA/ionomycin-induced NF-kB luciferase reporter; inhibition, % at 4 µM; in the data active means inhibition above about 50%
# Beta cell apopt: inhibitors of cytokine-induced beta cell apoptosis, primary screen, luminescence | protection from apoptosis, % (test concentration not listed) | AID 435005, 2010 | hit rate 0.8% among 300,000 | INS-1E cytokine-induced death, ATP luminescence, 48 h; percent of positive-control rescue, neutral wells zero;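 active means Every replicate reaches about 75%, or at least half do and their mean reaches it too, limit read from the data; inconclusive means At least half of replicates reach the limit but their mean does not; inactive means Under half of replicates reach the limit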;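 further: higher means more ATP so stronger rescue from cytokine killing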
# Bfl-1 A1 inh: caspase 3/7 activation in MEF A1-2A-BIM cells, primary screen, A1 inhibitor project, cell-based, luminescence, HTS; Caspase-Glo 3/7 luminescence, 3 h; percent of clofoctol response, vehicle zero; hit rate 0.066% among 330,000; AID 2462, 2010; caspase activation, % (no concentration beside the values);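 active means over half of replicate activation scores above 10%, or exactly half above 10 with the replicate mean above 10; inconclusive means replicate mean below 10 yet half the replicates above 10; inactive means over half of replicates below 10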
# 697 NFkB inh: inhibitors of PMA/ionomycin-induced NF-kB reporter, 697 cells, primary screen, B-cell NF-kB inhibitor project, cell-based, luminescence, uHTS; 697 B-cell NF-kB luciferase reporter, 16 h; inhibition, % at 4 µM; hit rate 0.33% among 330,000; AID 435022, 2010; in the data active means inhibition above about 35%
# NTR1 ag: agonists of human NTR1, primary screen, imaging, U2OS cells, beta-arrestin-GFP, high content; activation, % at 20 µM; AID 493036, 2011; hit rate 0.17% among 330,000; NTR1-U2OS beta-arrestin-GFP spot imaging, agonist mode; Neurotensin receptor type 1 (Homo sapiens), P30989;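 active means activation at or above 40% of the spot to cytoplasm intensity ratio, with at least 20 cells analyzed; inconclusive means wells under 20 cells, flagged as cytotoxic or low count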
# Mdm2-MdmX conf: Mdm2-MdmX complex disruptors, retested hits, confirmation, luminescence, single concentration. Mdm2-MdmX binding, luminescent assay. AID 489028, 2010. shares compounds with Mdm2 MdmX PPI. hit rate 55% among 10,000. inhibition, % at 8 µM; in the data active means inhibition above about 40%
# FLuc counter: full-length luciferase signal inhibition, confirmation, counter-screen for Mdm2/MdmX interaction inhibitor project, cell-based, single concentration, SaOS-2; AID 504607, 2011; shares compounds with Mdm2 MdmX PPI; hit rate 77% among 6,200; SaOS-2 full-length luciferase counterscreen, luminescence; inhibition, % at 8 µM;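 active means mean inhibition at 8 µM reaching about 37%, which flags the compound as non-specific, limit read from the data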;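 further: p53-null SaOS-2 cells with luciferase driven by a doxycycline-inducible promoter; compound on cells about two nights before reading with doxycycline added after day one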
# Numbers stand for hits; 0 = inactive; ? = inconclusive; - = no result shown. This is a sample that favours compounds with a hit; in the whole collection about 3.8% have one here.
SMILES,Mdm2 MdmX PPI,Jurkat NFkB inh,Beta cell apopt,Bfl-1 A1 inh,697 NFkB inh,NTR1 ag,Mdm2-MdmX conf,others
CCOc1ccc(CCNC(=O)CN2C(=O)NC3(CCCc4ccccc43)C2=O)cc1OCC (centres undefined),0,0,0,0,0,0,-,
O=C1C(Cc2ccccc2)Nc2ncnc(N3CCN(c4ccccc4)CC3)c2N1Cc1ccc(Cl)cc1 (centres undefined),0,0,0,0,0,0,-,
COc1ccc2c(CCNC(=O)/C=C/c3ccc(OC)c(OC)c3)c[nH]c2c1,0,0,0,0,0,0,-,
Cc1ccc(C(=O)N2CCN(S(=O)(=O)c3ccccc3C#N)CC2)cc1S(=O)(=O)N1CCOCC1,0,0,0,0,0,0,-,
COc1cccc(/C=N/Nc2nc(Nc3ccccc3)nc(-n3nc(C)cc3C)n2)c1O,57,0,135,0,0,0,0,
Cc1cc(C)c2nc(N3CCC(C(=O)NCCCN4CC(C)CC(C)C4)CC3)sc2c1 (centres undefined),96.8,0,0,0,0,0,76.3,FLuc counter=0
NC(=S)N/N=C/c1c(O)ccc2ccccc12,50.5,0,0,0,0,0,0,FLuc counter=44.8
COc1ccc(/C(N)=N/OC(=O)c2cccc([N+](=O)[O-])c2)cc1OC,0,0,0,0,0,0,-,
COc1ccccc1C(=O)COC(=O)C1(C)CC1(Cl)Cl (centres undefined),0,0,0,0,0,0,-,
COCCn1c(SCC(=O)Nc2ccc(F)cc2F)nc2c([nH]c3ccccc32)c1=O,55.4,0,0,0,0,0,53.0,FLuc counter=0
COc1ccc(CCNCC(O)Cn2c3ccccc3c3ccccc32)cc1OC (centres undefined),92,0,0,0,0,0,0,FLuc counter=55
COc1cc(NS(=O)(=O)c2cc(C(=O)NCCc3ccccn3)ccc2OC)cc(OC)c1,0,0,0,?,0,0,-,
CC(C)(C)[C@@H]1CCC(=O)N(CC[C@H](N=[N+]=[N-])c2ccccc2)CC1,0,0,0,0,0,0,-,
CC(C)NC(=O)c1ccccc1NC(=O)/C=C/c1cccc([N+](=O)[O-])c1,75.3,0,113.4,0,0,0,0,
Cn1c2ccccc2c(=O)c2ccc(NCCc3cccs3)cc21,0,0,0,0,0,0,-,
CCN(CC)CCNc1nc2c(c(=O)[nH]c(=O)n2C)n1CC(O)COc1ccc(Cl)cc1Cl (centres undefined),0,0,0,0,0,0,-,
COc1cccc(OCC(=O)Nc2c3c(nn2-c2ccc(F)cc2)CS(=O)(=O)C3)c1,0,0,0,0,0,0,-,
CC(C)(C)c1ccc(OCC(=O)N/N=C/c2cc(Br)ccc2OC(=O)c2ccco2)cc1,81.7,0,0,0,0,0,79.0,FLuc counter=0
CC[C@@]1(c2ccccc2)C(=O)N(C(=O)OC)N1C(=O)OC,0,0,0,?,0,0,-,
C=CCn1c(SCC(=O)Nc2ccc(F)cc2F)nc2c([nH]c3ccccc32)c1=O,64.6,0,0,0,0,0,51.9,FLuc counter=0
O=C(CC1S/C(=N/N=C/C=C/c2ccccc2)NC1=O)Nc1ccc(Cl)c(Cl)c1 (centres undefined),62.7,0,0,0,0,0,0,
CCc1cccc2c(C(=O)CN3C(=O)NC4(CCc5ccccc54)C3=O)c[nH]c12 (centres undefined),0,0,-,0,0,0,-,
Cc1cc(C(=O)CN2CCC(C)CC2)c(C)n1-c1ccccc1F,66,0,0,0,0,0,76,FLuc counter=70
O=C(NNC(=O)c1ccccc1Cl)c1ccc2c(c1)OCCO2,0,0,0,0,0,0,-,
COc1ccc(S(=O)(=O)N2CCCC2CNC(=O)C(=O)NCc2ccccn2)cc1 (centres undefined),0,0,0,0,0,0,-,
